Measured values as given in PubChem BioAssay (NCATS).
Values joined by “and” are separate entries in the source; they are usually repeats but may differ in a detail not shown here. Equal values may be shown once. Records with an inconclusive call do not appear. A call without a number means that no potency is given here. Active and inactive are the calls of the source. Unless noted, calls follow the shape of the dose curve; as a rule, active = well fitted curve in the direction sought with a large enough effect; inconclusive = small, poorly fitted or top-dose-only effect, or another doubt; inactive = no such curve, though single readings can be large; an effect the other way counts as inactive or inconclusive.

How the values were obtained:
[1] = qHTS for Inhibitors of Cell Surface uPA Generation: Validation Assay (AID 493164);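 also: RAW 264.7 macrophage cells exposed to compound for 18 h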
In short: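 RAW 264.7, 4000 cells/well, o/n plating; cpd 7-pt 1:5 dilution 2.45 nM–38.3 uM final; 18 h, 37 C/5% CO2; ATP-Lite, 5 s luminescence exposure.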

[2] = target: Galactokinase (Homo sapiens) (UniProt P51570); test: qHTS Validation Assay for Inhibitors of Human Galactokinase (GALK) (AID 493189)
In short: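 Inhibition was measured as remaining ATP, detected by luciferase luminescence after a 1 h room-temperature reaction. Final conditions: 5 nM GALK, 100 uM galactose, 35 uM ATP, pH 8.0 HEPES buffer.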

[3] = Validation screen for small molecules that induce DNA re-replication in SW480 colon adenocarcinoma cells (AID 504364)
In short: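 SW480 cells seeded at 250 per well were exposed to compound or DMSO for 48 hr at 37 C, 5% CO2, then stained with Hoechst for 40 min. DNA content per nucleus was imaged (405 nm ex, 500-530 nm em).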

[4] = target: Peptidyl-prolyl cis-trans isomerase NIMA-interacting 1 (Homo sapiens) (UniProt Q13526); test: qHTS Validation Assay to Find Inhibitors of Pin1 (AID 504536; active = well fitted inhibition curve with a large enough effect in the polarisation, with a control signal flat, not every such curve was filed as active; the % refers to the polarisation)
In short: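 Fluorescence polarization competition: compounds (titration) displace HiFluor-488-labeled Pin1-1b peptide from Pin1 (0.3 uM final) in pH 7.5 HEPES buffer with DTT, 10 min at room temperature; %Activity normalized to no-enzyme wells, curves fitted.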

[5] = target: Phosphoglycerate kinase, glycosomal (Trypanosoma brucei brucei) (UniProt P07378); test: qHTS Validation Assay to Find Inhibitors of Phosphoglycerate Kinase (AID 504547)
In short: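 PGK activity was coupled to GAPDH (100nM final), which generates the unstable substrate 1,3-bisphosphoglycerate in-well. Reactions ran 60 minutes at room temperature in 100mM TEA pH 7.6, 5mM MgCl2, 0.01% Tween-20, then Kinase-Glo Plus luminescence was read.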

[6] = target: phosphoglycerate mutase (Leishmania major) (UniProt Q4Q090); test: qHTS Validation Assay to Find Inhibitors of Phosphoglycerate Mutase (AID 504548); details: Potency: inhibition qHTS;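 also: end-point luminescence from Kinase-GloPlus after the PGAM reaction; series mostly up to about 58 µM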
In short: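 L. major PGAM (1.25nM final) was added to substrate buffer and pinned compound, incubated 45 minutes at room temperature, then Kinase-GloPlus added; luminescence read after 10 minutes. Buffer: 100 mM TEA pH 7.6, 5 mM MgCl2, 0.01% Tween-20.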

[7] = target: Ubiquitin carboxyl-terminal hydrolase 1 (Homo sapiens) (UniProt O94782); test: Inhibitors of USP1/UAF1: Pilot qHTS (AID 504865); also: nearly all actives have a fitted effect of over 35% in size; also: potency is read from the fitted curve at half-maximal effect
In short: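 Deubiquitinase activity followed as kinetic rhodamine fluorescence release from 150 nM Ub-Rho. 1 nM USP1/UAF1 with compound, after 15 min room-temperature preincubation, in HEPES pH 7.8 buffer containing TCEP, EDTA, BSA and Tween-20.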

[8] = qHTS for Inhibitors of ATXN expression: Validation of Cytotoxic Assay (AID 588349); also: potency is read from the fitted curve at half-maximal effect
In short: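 HEK293 cells were dosed with titrated compounds for 72 hr at 37 degrees C. Viability was read by CellTiter Glo luminescence, with intracellular ATP as the marker of cell survival.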

[9] = qHTS for Inhibitors of ATXN expression: Validation (AID 588378); also: nearly all actives have a fitted effect of over 75% in size; also: potency is read from the fitted curve at half-maximal effect
In short: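 Luciferase luminescence (Bright-Glo) from an ATXN2-FFLuc HEK293 line after 24 h compound exposure at 37 °C, preceded by a CellTiter-Fluor fluorescence viability read. Serial dilutions of a reference ATXN2 inhibitor and a luciferase inhibitor served as controls.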

[10] = Nrf2 qHTS screen for inhibitors: Validation (AID 493153; active = well fitted inhibition curve with a large enough effect in the main read-out, with a control signal flat, not every such curve was filed as active); details: Potency: luciferase luminescence; viability change: measured here: cytotoxicity max response
In short: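 A549 cells carrying an ARE-driven firefly luciferase reporter, in 5% FBS OPTI-MEM, were treated with compounds in concentration-response for 18-24 h at 37°C. Viability was read by CellTiter-Fluor fluorescence, then Nrf2 activity by luciferase luminescence.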

[11] = target: DNA dC->dU-editing enzyme APOBEC-3G (Homo sapiens) (UniProt Q9HC16); test: qHTS for inhibitors of Vif-A3G interactions: Validation (AID 588379); also: potency is read from the fitted curve at half-maximal effect
In short: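 HeLa cells stably expressing Vif and A3G-eYFP, 700 cells/well, incubated overnight at 37 deg C, then exposed to compound overnight at 37 deg C. Inhibition of Vif-mediated degradation read as increased yellow fluorescence (Ex 488/Em 500-530) by laser-scanning cytometry.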

[12] = target: Estrogen receptor (Homo sapiens) (UniProt P03372); test: qHTS assay for small molecule antagonists of estrogen receptor alpha signaling (AID 588513; active = well fitted curve in the direction sought with a large enough effect in the signal ratio, with a control signal flat, not every such curve was filed as active; the % refers to the signal ratio)
In short: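 Antagonist mode: inhibition of 0.5 nM 17-beta-estradiol-driven beta-lactamase reporter in HEK 293 ER-alpha-UAS-bla cells, 18 h at 37C, CCF4 readout after 2 h at RT. Normalised to estradiol and DMSO; titration fitted to Hill.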

[13] = target: Estrogen receptor (Homo sapiens) (UniProt P03372); test: qHTS assay for small molecule agonists of estrogen receptor alpha signaling (AID 588514; calls by dose curve; also: nearly all actives have a fitted effect of over 70% in size)
In short: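 ER-alpha-UAS-bla GripTite HEK 293 cells in medium with 2% charcoal/dextran-treated FBS were treated with compound titrations at 37 C for 18 hrs; beta-lactamase reporter read by CCF4 fluorescence after 2 hrs at RT.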

[14] = target: Androgen receptor (Homo sapiens) (UniProt P10275); test: qHTS assay for small molecule agonists of androgen receptor signaling (AID 588515; active = well fitted curve in the direction sought with a large enough effect in the signal ratio, with a control signal flat; the % refers to the signal ratio); details: AR-UAS-bla HEK293, beta-lactamase ratio, agonist 16 h; stronger effect = higher value
In short: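 EC50 and efficacy came from Hill fits of titrations (up to 92 uM) normalized to 30 nM R1881 as 100% and DMSO as 0%. Compound exposure was 16 h at 37 C on AR-UAS-bla HEK293 cells, with a 405/460/530 nm CCF4 fluorescence read.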

[15] = target: Androgen receptor (Homo sapiens) (UniProt P10275); test: qHTS assay for small molecule antagonists of androgen receptor signaling (AID 588516; active = well fitted curve in the direction sought with a large enough effect in the signal ratio, with a control signal flat, not every such curve was filed as active; the % refers to the signal ratio)
In short: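 Antagonist mode: inhibition of R1881-stimulated (10 nM final) bla reporter in GeneBLAzer AR HEK 293 cells, 16 h at 37C, compounds titrated. IC50 and efficacy from Hill-equation fits of 405/460–530 nm FRET ratios.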

[16] = target: Bile acid receptor (Homo sapiens) (UniProt Q96RI1); test: qHTS assay for small molecule antagonists of farnesoid X receptor signaling (AID 588526; calls by dose curve)
In short: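 Antagonist mode: titrated compounds tested against chenodeoxycholic acid stimulation (normalized to 50 uM CDCA and DMSO) in GeneBLAzer HEK293T cells for 16 h. Beta-lactamase read by CCF4 fluorescence; IC50 from Hill fits.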

[17] = target: Glucocorticoid receptor (Homo sapiens) (UniProt P04150); test: qHTS assay for small molecule agonists of glucocorticoid receptor signaling (AID 588532; active = well fitted curve in the direction sought with a large enough effect in the signal ratio, with a control signal flat; the % refers to the signal ratio); details: HeLa MMTV-bla, beta-lactamase ratio, agonist, 18 h; stronger effect = higher value; percent of dexamethasone control, DMSO zero
In short: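 MMTV-bla HeLa beta-lactamase reporter cells in 1% charcoal/dextran FBS medium, compounds up to 92 uM for 18 h at 37 C, CCF4 readout; normalized to 0.1 uM dexamethasone (100%), EC50 and efficacy from Hill fits.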

[18] = target: Glucocorticoid receptor (Homo sapiens) (UniProt P04150); test: qHTS assay for small molecule antagonists of glucocorticoid receptor signaling (AID 588533; active = well fitted inhibition curve with a large enough effect in the signal ratio, with a control signal flat, not every such curve was filed as active; the % refers to the signal ratio;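 also: cells stimulated with 2 nM dexamethasone as agonist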)
In short: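 Antagonist-mode qHTS: compound titrations added to GRE-bla HeLa cells, then dexamethasone 2 nM final; 18 h, 37 C. CCF4 FRET fluorescence normalized to dexamethasone and DMSO; IC50 from Hill fit.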

Sequence of Ubiquitin carboxyl-terminal hydrolase 1 (Homo sapiens) (O94782 whole entry, looked up): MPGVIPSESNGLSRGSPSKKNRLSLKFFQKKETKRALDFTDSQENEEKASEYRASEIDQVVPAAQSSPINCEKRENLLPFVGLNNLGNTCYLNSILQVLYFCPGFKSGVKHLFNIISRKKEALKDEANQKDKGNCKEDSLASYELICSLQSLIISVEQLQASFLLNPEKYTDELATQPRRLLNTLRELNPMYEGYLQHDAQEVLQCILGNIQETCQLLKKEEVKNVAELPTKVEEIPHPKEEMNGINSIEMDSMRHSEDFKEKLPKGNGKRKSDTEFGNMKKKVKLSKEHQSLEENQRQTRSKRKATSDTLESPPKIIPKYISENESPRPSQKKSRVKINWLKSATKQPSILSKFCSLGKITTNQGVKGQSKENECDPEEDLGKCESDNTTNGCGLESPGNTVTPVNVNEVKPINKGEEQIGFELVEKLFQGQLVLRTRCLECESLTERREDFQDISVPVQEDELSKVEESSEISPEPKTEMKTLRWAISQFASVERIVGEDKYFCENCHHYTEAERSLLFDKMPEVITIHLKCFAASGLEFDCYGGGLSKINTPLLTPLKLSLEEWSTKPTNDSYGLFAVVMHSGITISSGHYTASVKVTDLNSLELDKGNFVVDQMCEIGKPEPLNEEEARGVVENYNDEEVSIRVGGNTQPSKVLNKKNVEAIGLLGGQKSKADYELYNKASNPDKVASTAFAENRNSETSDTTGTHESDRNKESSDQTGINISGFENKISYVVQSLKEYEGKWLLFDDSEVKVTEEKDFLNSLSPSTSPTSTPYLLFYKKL
Sequence of Galactokinase (Homo sapiens) (P51570 whole entry, looked up): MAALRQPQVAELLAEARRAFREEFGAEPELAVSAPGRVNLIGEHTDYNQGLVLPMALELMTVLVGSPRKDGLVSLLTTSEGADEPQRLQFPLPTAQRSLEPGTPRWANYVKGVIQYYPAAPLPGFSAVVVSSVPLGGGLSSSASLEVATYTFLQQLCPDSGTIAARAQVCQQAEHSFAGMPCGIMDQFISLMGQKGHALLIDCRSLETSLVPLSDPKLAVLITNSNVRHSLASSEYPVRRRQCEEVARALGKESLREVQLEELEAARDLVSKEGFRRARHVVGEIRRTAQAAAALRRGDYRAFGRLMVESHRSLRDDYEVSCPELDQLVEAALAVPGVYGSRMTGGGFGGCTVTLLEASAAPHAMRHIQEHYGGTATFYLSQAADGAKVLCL
Sequence of DNA dC->dU-editing enzyme APOBEC-3G (Homo sapiens) (Q9HC16 whole entry, looked up): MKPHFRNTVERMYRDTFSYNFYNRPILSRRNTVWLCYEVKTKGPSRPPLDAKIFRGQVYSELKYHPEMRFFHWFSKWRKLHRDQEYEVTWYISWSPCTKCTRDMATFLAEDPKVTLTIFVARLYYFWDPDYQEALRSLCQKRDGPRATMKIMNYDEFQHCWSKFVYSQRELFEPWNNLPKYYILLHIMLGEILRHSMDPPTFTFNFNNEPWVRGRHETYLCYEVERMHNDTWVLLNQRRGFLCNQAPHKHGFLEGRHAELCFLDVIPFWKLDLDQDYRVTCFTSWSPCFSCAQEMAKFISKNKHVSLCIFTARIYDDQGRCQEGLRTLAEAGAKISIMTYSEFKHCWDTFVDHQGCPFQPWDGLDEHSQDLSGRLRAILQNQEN
Sequence of Peptidyl-prolyl cis-trans isomerase NIMA-interacting 1 (Homo sapiens) (Q13526 whole entry, looked up): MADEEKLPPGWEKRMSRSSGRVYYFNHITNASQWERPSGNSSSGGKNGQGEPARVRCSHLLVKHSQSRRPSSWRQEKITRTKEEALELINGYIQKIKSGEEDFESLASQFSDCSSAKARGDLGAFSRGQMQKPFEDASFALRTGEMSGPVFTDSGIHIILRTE
Sequence of phosphoglycerate mutase (Leishmania major) (Q4Q090 1-553): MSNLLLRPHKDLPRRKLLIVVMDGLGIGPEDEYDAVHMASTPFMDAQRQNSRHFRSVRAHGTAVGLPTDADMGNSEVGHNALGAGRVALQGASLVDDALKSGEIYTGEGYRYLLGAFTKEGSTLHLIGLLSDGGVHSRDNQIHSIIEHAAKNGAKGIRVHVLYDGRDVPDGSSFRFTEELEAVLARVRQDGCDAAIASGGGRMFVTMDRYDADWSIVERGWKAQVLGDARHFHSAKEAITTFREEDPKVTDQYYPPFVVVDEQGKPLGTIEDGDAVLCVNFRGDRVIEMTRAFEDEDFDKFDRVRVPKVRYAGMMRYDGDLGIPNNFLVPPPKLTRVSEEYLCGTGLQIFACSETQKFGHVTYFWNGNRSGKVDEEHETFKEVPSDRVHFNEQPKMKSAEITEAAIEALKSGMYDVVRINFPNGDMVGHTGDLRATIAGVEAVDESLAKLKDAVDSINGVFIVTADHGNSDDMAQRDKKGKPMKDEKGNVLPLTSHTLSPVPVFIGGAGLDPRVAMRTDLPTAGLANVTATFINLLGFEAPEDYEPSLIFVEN
Sequence of Phosphoglycerate kinase, glycosomal (Trypanosoma brucei brucei) (P07378 whole entry, looked up): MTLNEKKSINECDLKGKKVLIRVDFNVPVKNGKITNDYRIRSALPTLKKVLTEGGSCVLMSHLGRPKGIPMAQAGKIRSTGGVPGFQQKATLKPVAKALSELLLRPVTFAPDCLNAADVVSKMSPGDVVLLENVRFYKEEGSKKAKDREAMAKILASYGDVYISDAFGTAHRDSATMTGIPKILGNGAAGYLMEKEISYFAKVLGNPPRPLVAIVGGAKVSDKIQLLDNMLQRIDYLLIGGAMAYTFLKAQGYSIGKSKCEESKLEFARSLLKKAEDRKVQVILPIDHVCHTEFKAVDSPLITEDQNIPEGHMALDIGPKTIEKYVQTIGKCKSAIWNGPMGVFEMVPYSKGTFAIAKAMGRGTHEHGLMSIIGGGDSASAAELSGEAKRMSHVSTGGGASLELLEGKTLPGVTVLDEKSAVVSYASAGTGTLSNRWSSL
Sequence of Androgen receptor (Homo sapiens) (P10275 whole entry, looked up): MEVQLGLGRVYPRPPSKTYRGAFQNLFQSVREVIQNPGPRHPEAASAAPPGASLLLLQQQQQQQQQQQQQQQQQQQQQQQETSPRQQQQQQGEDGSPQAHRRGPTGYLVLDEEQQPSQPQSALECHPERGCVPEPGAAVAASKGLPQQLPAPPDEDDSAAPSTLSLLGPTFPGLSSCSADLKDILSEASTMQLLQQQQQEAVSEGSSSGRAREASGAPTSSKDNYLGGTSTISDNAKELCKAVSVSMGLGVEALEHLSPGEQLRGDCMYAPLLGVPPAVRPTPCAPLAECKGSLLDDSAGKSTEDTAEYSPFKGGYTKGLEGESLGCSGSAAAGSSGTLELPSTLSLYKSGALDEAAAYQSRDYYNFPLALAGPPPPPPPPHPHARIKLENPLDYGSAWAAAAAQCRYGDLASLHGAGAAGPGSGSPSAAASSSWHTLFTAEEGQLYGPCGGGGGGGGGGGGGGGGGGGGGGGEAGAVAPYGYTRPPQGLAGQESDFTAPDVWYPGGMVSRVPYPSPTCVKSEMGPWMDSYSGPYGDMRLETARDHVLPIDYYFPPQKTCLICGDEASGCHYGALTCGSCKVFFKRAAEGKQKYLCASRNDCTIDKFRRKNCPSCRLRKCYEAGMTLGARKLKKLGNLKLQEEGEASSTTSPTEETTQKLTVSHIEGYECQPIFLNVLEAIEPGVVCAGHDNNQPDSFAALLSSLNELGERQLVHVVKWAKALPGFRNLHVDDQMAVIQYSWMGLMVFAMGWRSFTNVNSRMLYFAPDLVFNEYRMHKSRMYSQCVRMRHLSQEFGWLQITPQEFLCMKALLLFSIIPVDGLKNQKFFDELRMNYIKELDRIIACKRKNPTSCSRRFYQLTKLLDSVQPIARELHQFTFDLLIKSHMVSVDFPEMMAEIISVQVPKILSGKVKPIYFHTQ
Sequence of Estrogen receptor (Homo sapiens) (P03372 whole entry, looked up): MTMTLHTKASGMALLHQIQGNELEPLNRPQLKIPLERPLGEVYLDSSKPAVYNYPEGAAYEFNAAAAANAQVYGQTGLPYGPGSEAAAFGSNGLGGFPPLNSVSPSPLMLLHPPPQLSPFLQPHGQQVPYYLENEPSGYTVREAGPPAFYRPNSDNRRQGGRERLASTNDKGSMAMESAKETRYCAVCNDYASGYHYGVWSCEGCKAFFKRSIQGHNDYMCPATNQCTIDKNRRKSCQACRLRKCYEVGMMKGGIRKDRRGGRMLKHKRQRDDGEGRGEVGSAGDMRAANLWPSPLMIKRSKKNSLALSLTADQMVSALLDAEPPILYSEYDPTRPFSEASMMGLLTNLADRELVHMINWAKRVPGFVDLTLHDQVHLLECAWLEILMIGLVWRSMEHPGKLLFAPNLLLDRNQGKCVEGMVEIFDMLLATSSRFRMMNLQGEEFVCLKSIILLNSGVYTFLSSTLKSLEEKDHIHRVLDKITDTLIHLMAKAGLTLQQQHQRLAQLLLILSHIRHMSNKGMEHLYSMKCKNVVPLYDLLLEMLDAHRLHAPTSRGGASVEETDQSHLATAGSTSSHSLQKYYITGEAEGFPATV
Sequence of Glucocorticoid receptor (Homo sapiens) (P04150 whole entry, looked up): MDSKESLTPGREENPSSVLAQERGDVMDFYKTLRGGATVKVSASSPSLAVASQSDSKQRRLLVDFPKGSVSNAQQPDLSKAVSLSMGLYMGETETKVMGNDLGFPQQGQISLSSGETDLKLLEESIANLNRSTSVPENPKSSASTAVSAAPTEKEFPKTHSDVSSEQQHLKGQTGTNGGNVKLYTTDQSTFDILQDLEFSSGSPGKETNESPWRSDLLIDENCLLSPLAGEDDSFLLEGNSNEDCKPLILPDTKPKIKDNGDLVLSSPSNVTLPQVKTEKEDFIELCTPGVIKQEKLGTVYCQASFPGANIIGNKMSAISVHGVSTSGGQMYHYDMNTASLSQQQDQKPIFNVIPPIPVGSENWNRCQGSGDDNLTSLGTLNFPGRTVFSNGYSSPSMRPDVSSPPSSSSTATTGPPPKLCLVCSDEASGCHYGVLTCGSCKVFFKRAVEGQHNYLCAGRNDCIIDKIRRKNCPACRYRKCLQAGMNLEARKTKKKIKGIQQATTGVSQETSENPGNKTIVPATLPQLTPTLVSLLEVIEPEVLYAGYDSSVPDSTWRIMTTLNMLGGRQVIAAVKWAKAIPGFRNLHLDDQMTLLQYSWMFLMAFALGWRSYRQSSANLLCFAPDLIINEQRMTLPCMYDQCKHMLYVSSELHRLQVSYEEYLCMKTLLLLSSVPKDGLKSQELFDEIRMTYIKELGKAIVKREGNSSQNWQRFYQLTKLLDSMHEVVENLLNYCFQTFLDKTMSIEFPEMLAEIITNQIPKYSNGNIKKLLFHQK

## CN1CCC2(CCN3CCc4c(oc5ccccc45)C3C2)N(C)C1=O (centres undefined)
[1]
  outcome: inactive
[2]
  Potency: inactive
[3]
  Potency: inactive
[4]
  Potency: inactive
[5]
  Potency: inactive
[6]
  Potency: inactive
[7]
  Potency: inactive
[8]
  Potency: inactive
[9]
  Potency: inactive

## COc1ccc2c(c1)c(CC(=O)O)c(C)n2C(=O)c1ccccc1
[1]
  outcome: inactive
[2]
  Potency: inactive
[3]
  Potency: inactive
[4]
  Potency: inactive
[6]
  Potency: inactive
[7]
  Potency: inactive
[8]
  Potency: inactive

## Nc1ncnc2c1nc(Sc1ccc(Cl)cc1)n2[C@H]1OC2COP(=O)(O)O[C@@H]2C1O (some centres undefined)
[10]
  Potency: inactive
  viability change: 3.2%
[4]
  Potency: inactive
[5]
  Potency: inactive
[6]
  Potency: inactive
[7]
  Potency: inactive
[8]
  Potency: inactive
[9]
  Potency: inactive

## CNCCNS(=O)(=O)c1cccc2cnccc12
[1]
  outcome: inactive
[2]
  Potency: inactive
[3]
  Potency: inactive
[4]
  Potency: inactive
[5]
  Potency: inactive
[6]
  Potency: inactive
[7]
  Potency: inactive
[8]
  Potency: inactive

## O=C1NC(=O)c2cc(Nc3ccccc3)c(Nc3ccccc3)cc21
[1]
  outcome: inactive
[2]
  Potency: inactive
[3]
  Potency: inactive
[4]
  Potency: inactive
[5]
  Potency: inactive
[6]
  Potency: inactive
[8]
  Potency: inactive

## Cc1nc(N=Nc2cc(S(=O)(=O)O)c3cc([N+](=O)[O-])cc(S(=O)(=O)O)c3c2)c(COP(=O)(O)O)c(C=O)c1O
[1]
  outcome: inactive
[2]
  Potency: inactive
[3]
  Potency: inactive
[5]
  Potency: inactive
[6]
  Potency: inactive
[7]
  Potency: 50.1 µM (active) and 39.8 µM (active)
[8]
  Potency: inactive
[9]
  Potency: inactive
[11]
  Potency: inactive

## Nc1nc2ccc(Cl)cc2c2nc(-c3ccco3)nn12
[1]
  outcome: inactive
[2]
  Potency: inactive
[3]
  Potency: inactive
[4]
  Potency: inactive
[5]
  Potency: inactive
[7]
  Potency: inactive
[8]
  Potency: inactive
[9]
  Potency: inactive

## C[N+](C)(C)CC=O
[1]
  outcome: inactive
[2]
  Potency: inactive
[3]
  Potency: inactive
[4]
  Potency: inactive
[5]
  Potency: inactive
[6]
  Potency: inactive
[7]
  Potency: inactive
[8]
  Potency: inactive
[9]
  Potency: inactive

## NCCC1CCCC(CCN)N1 (centres undefined)
[1]
  outcome: inactive
[2]
  Potency: inactive
[3]
  Potency: inactive
[4]
  Potency: inactive
[5]
  Potency: inactive
[6]
  Potency: inactive
[7]
  Potency: inactive
[8]
  Potency: inactive
[9]
  Potency: inactive

## NC(N)=NC(N)=Nc1cccc(Cl)c1
[1]
  outcome: inactive
[2]
  Potency: inactive
[3]
  Potency: inactive
[4]
  Potency: inactive
[5]
  Potency: inactive
[6]
  Potency: inactive
[7]
  Potency: inactive
[8]
  Potency: inactive
[9]
  Potency: inactive
[11]
  Potency: inactive

## NC(=O)c1ccccc1
[1]
  outcome: inactive
[2]
  Potency: inactive
[3]
  Potency: inactive
[4]
  Potency: inactive
[5]
  Potency: inactive
[6]
  Potency: inactive
[9]
  Potency: inactive
[12]
  outcome: inactive
[13]
  Potency: inactive
[14]
  activation: -3.5% (inactive)
[15]
  outcome: inactive
[16]
  outcome: inactive
[17]
  activation: -7.58% (inactive)
[18]
  Potency: inactive

## O=C1Nc2ccc(I)cc2/C1=C/c1cc(Br)c(O)c(Br)c1
[1]
  outcome: inactive
[2]
  Potency: inactive
[3]
  Potency: inactive
[5]
  Potency: inactive
[6]
  Potency: inactive
[7]
  Potency: 44.7 µM (active)
[9]
  Potency: inactive
[11]
  Potency: 4.22 µM (active)

## CCCCCCCC/C=C\CCCCCCCC(=O)NCCc1ccc(O)c(O)c1
[1]
  outcome: inactive
[2]
  Potency: inactive
[3]
  Potency: inactive
[4]
  Potency: inactive
[5]
  Potency: inactive
[6]
  Potency: inactive
[8]
  Potency: 31.6 µM (active)
[9]
  Potency: 20 µM (active)
